Compound activity as filed in PubChem BioAssay.
Most compounds without a hit are left out; they make up all but 7.3% or so of the library.
SMN2 splice enh = enhancers of SMN2 splice variant expression | HEK293 SMN2-luciferase splicing reporter, luminescence, 30-36 h | Potency, µM (doses to about 46.1 µM), for the others: top-dose activity change, positive = activation, usual class: activators | 2.8% of 210,000 active | AID 1458; also: % of control where 0% means no effect; nearly all actives have a fitted effect of over 55% in size
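HEK293 cells carry an SMN2 minigene-luciferase reporter in which exon 7 inclusion puts luciferase in frame. Cells were seeded at 2000 cells/well, attached for 10-12 hours, then exposed to compounds for 30-36 hours at 37C before ONE-Glo luminescence.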
Rab9 promoter act = activates the Rab9 promoter. AID 485297. 2.8% of 320,000 active. Potency, µM (titrated, usually from 9.22 µM), for inactives: at the top dose activation, negative = inhibition, actives largely listed as activators. Huh7 Rab9 promoter-luciferase reporter, luminescence, 24 h; also: % of control where 0% means no effect; nearly all actives have a fitted effect of over 60% in size
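Huh7 cells stably carrying Rab9 promoter–luciferase reporter, plated 1500 cells/well, compound added after 2 h and incubated 24 h at 37 °C; luciferase luminescence then read after 10 min with detection reagent.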
NPC1 prom act = NPC1 promoter activation. Huh7 NPC1 promoter luciferase reporter, 24 h. Potency, µM (titrated, usually from 9.22 µM), without a hit: at the top dose activation, most hits filed as activators. 2.4% of 320,000 active; also: % of control where 0% means no effect; nearly all actives have a fitted effect of over 60% in size
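Stably transfected Huh7 (NPC1 promoter→luciferase), 1500 cells/well in Opti-MEM + 10% FBS, 2 h settle, then compound 24 h at 37 °C. Luminescence after 10 min with Amplite reagent.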
FLuc modulator = counter-screen for miR-21 project: firefly luciferase inhibitors or activators | P08659 | purified FLuc, Km substrates, luminescence inhibition | Potency, µM (series often up to 57.5 µM), for the others: at the top dose activity change, negative = inhibition, usual class: inhibitors | 6.9% of 360,000 active | AID 588342;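 also: plate controls were vehicle for no effect and reference inhibitor for full effect; nearly all actives have a fitted effect of over 55% in size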
Target sequence (P08659 whole entry, looked up): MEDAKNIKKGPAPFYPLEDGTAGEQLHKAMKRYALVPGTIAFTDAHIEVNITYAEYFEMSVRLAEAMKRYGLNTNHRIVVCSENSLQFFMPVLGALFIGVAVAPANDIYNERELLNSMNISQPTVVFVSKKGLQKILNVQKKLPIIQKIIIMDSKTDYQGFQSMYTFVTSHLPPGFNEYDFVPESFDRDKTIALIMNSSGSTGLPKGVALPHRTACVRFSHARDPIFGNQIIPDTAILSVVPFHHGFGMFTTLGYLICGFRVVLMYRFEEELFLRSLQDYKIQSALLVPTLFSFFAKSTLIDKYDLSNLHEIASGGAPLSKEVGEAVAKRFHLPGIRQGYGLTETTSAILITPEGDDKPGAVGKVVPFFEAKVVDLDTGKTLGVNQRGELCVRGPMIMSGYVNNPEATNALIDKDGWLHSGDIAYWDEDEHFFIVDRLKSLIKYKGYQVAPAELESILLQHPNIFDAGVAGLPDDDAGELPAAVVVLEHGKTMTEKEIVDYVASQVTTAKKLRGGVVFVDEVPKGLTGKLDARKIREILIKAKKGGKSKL
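Purified P. pyralis luciferase, 10 nM final, with Km-level 10 uM D-luciferin and 10 uM ATP in 50 mM Tris acetate pH 7.5, 10 mM Mg acetate, 0.01% Tween-20, 0.05% BSA; 6-point qHTS titration about 60 µM downward; luminescence read.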
p53 reactivation = restores transcriptional activity of mutant p53; Potency, µM (titrated, usually from 92.2 µM), for inactives: at the highest dose activity change, positive = activation, usual class: activators; 0.063% of 320,000 active; H1299 p53-A138V BP100-luciferase reporter, luminescence, 24 h; also: % of control where 0% means no effect; nearly all actives have a fitted effect of over 45% in size
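H1299 (p53-null), stable ts p53-A138V + BP100-Luc; 1000 cells/well, Opti-MEM/10% FBS; cpd 4 pt, 1:5; 24 h, 37 deg C, 5% CO2; detection reagent 10 min RT; luminescence.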
ELG1 genotox = inducers of genotoxicity in HEK293T ELG1-luciferase cells. HEK293T ELG1-luciferase reporter, luminescence, 16 h. Potency, µM (series often up to 46 µM), without a hit: at the top dose activity change, positive = activation, most hits filed as activators. 1.3% of 330,000 active. AID 504466; also: % of control where 0% means no effect; nearly all actives have a fitted effect of over 60% in size
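HEK293T cells expressing luciferase-tagged ELG1 were exposed to compound or DMSO vehicle for 16 hr at 37 °C and 5% CO2. Luciferase activity was then measured with ONE-Glo after 30 min at room temperature.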
The depositor's hits bear a star; [ ] = remark or other dose. Calls follow the shape of the dose curve; as a rule, active = well fitted curve in the direction sought with a large enough effect; inconclusive = small, poorly fitted or top-dose-only effect, or another doubt; inactive = no such curve, though single readings can be large; an effect the other way counts as inactive or inconclusive. Potency is read from the fitted curve at half-maximal effect.

Screening COc1ccc(N(Cc2nnc3n2CCCCC3)C(=O)Nc2cccc(C)c2)cc1Cl returned FLuc modulator 1.2%.
O=C(/C=C/c1ccc(OC(F)F)cc1)Nc1cccc(S(=O)(=O)NC2=NCCCCC2)c1 was read as Rab9 promoter act 9.9%, NPC1 prom act 1.8%, FLuc modulator 1.35µM*, p53 reactivation -3.7% and ELG1 genotox -13.8%.
Oc1[nH]c2ccccc2c1/C=N/c1nccs1 was read as SMN2 splice enh inconclusive, Rab9 promoter act inconclusive, NPC1 prom act inconclusive, FLuc modulator 12µM*, p53 reactivation 8.6% and ELG1 genotox 8.0%.
C=CCn1cccc(C(=O)Nc2ccc(OC)c(Cl)c2)c1=O was read as Rab9 promoter act inconclusive, NPC1 prom act inconclusive, FLuc modulator 19µM*, p53 reactivation 3.7% and ELG1 genotox 8.6%.
Screening Cc1ccn2cc(-c3ccc(S(=O)(=O)N4CCOCC4)cc3)nc2c1 returned SMN2 splice enh 8.1%, Rab9 promoter act inconclusive, NPC1 prom act inconclusive, FLuc modulator inconclusive, p53 reactivation 9.8% and ELG1 genotox 7.1%.
For CCCC(C(=O)O)N1C(=O)/C(=C/c2cccn2C)SC1=S (stereo not drawn) the results were SMN2 splice enh -8.6%, Rab9 promoter act -4.0%, NPC1 prom act -0.2%, FLuc modulator 0.5%, p53 reactivation -11.0% and ELG1 genotox 0.8%.
CCn1ncc(/C=N/NC(=O)c2ccc3c(c2)OCO3)c1C was read as SMN2 splice enh 17.0%, Rab9 promoter act 6.8%, NPC1 prom act -10.2%, FLuc modulator 16.9µM*, p53 reactivation 7.1% and ELG1 genotox 6.7%.
Screening CN(C)CCSCCO returned SMN2 splice enh -7.8%[9.22 µM].
For Cc1ccc(Nc2nnc(SCC(=O)Nc3cccc(S(=O)(=O)N4CCCCC4)c3)s2)cc1 the results were SMN2 splice enh 24.4%, Rab9 promoter act 17.3%, NPC1 prom act 15.5%, FLuc modulator 2.69µM*, p53 reactivation inconclusive and ELG1 genotox -2.3%.
`CCCc1cc(=O)[nH]c(SCc2cc(C(=O)OC)c(C)o2)n1` gave SMN2 splice enh -3.4%, Rab9 promoter act -2.0%, NPC1 prom act 1.1%, FLuc modulator -1.4%, p53 reactivation -1.4% and ELG1 genotox 2.3%.
`COc1cccc(NC(=O)c2ccc(NC(=O)C(C)(C)C)cc2)c1` gave SMN2 splice enh 12.6µM*, Rab9 promoter act inconclusive, NPC1 prom act inconclusive, FLuc modulator 9.53µM*, p53 reactivation inconclusive and ELG1 genotox 14.2%.
`COc1cc(C)ccc1OCCOc1c(C)cccc1Cl` gave SMN2 splice enh -11.0%, Rab9 promoter act inconclusive, NPC1 prom act 16.6%, FLuc modulator 26.9µM*, p53 reactivation inconclusive and ELG1 genotox 13.5%.
Screening Nn1c(Nc2ccccc2)nc2ccccc21 returned SMN2 splice enh inconclusive, Rab9 promoter act 3.98µM*, NPC1 prom act 2.82µM*, FLuc modulator 10.7µM*, p53 reactivation inconclusive and ELG1 genotox inconclusive.
Screening CC(=O)Nc1sc(-c2ccccc2)nc1-c1ccccc1 returned SMN2 splice enh -27.8%, Rab9 promoter act -2.3%, NPC1 prom act 0.4%, FLuc modulator -24.9%, p53 reactivation -0.9% and ELG1 genotox 14.9%.
For O=C(O)C[n+]1ccccc1 the results were SMN2 splice enh -11.8%[9.22 µM].
For Cc1ccc(-c2cc(=O)c3cc(F)ccc3[nH]2)cc1 the results were SMN2 splice enh inconclusive, Rab9 promoter act 15.6%, NPC1 prom act 0.6%, FLuc modulator 26.9µM*, p53 reactivation inconclusive and ELG1 genotox 12.2%.
For CCn1nc(C)c(/C=N\NC(=O)c2ccc3c(c2)OCO3)c1C the results were SMN2 splice enh 18.8%, Rab9 promoter act 2.5%, NPC1 prom act 5.2%, FLuc modulator 23.9µM*, p53 reactivation 6.1% and ELG1 genotox 15.4%.
For CC(=O)c1cc2c(cc1NC(=O)c1ccc(Cl)cc1)OCCO2 the results were Rab9 promoter act -2.4%, NPC1 prom act -1.3%, FLuc modulator -3.8%, p53 reactivation inconclusive and ELG1 genotox 17.9%.
For COc1ccc(C2=NN(C)C(=NCc3ccccc3)SC2)cc1 the results were SMN2 splice enh -26.1%, Rab9 promoter act -0.5%, NPC1 prom act 0.5%, FLuc modulator inconclusive, p53 reactivation 1.0% and ELG1 genotox -1.3%.
`N/C(=N\OC(=O)Nc1ccccc1)c1ncc(C(F)(F)F)cc1Cl` gave SMN2 splice enh 54.6%, Rab9 promoter act inconclusive, NPC1 prom act 23.9%, FLuc modulator 12µM*, p53 reactivation 14.1% and ELG1 genotox 23.1µM*.
CCOc1ccc(Br)cc1C(=O)N/N=C/c1cccnc1 was read as Rab9 promoter act -5.4%, NPC1 prom act 1.9%, FLuc modulator -6.4%, p53 reactivation 2.6% and ELG1 genotox 3.2%.
`Cc1ccc(SCC(=O)Nc2ccc(-c3nnc(-c4ccco4)o3)cc2)cc1` gave SMN2 splice enh inconclusive, Rab9 promoter act 3.55µM*, NPC1 prom act 2.51µM*, FLuc modulator 3.1%, p53 reactivation -2.8% and ELG1 genotox inconclusive.
Screening Cn1cccc1/C=C1\SC(=Nc2ccc(O)cc2)NC1=O returned Rab9 promoter act -6.2%, NPC1 prom act 22.8%, FLuc modulator inconclusive, p53 reactivation inconclusive and ELG1 genotox 16.4µM*.
Screening CCOC(=O)N1CCC(NC(=O)c2ccc3c(c2)N(Cc2cccc(C)c2)C(=O)c2ccccc2S3(=O)=O)CC1 returned SMN2 splice enh -25.3% and FLuc modulator -2.8%.
Cn1c2ccccc2c(=O)c2ccc(C#Cc3ccccn3)cc21 was read as Rab9 promoter act 22.0%, NPC1 prom act 16.4%, FLuc modulator -17.4%, p53 reactivation 13.6% and ELG1 genotox 15.1%.
OCC1OC([S-])[C@H](O)C(O)C1O.[Au+] (stereo partly drawn) was read as SMN2 splice enh -6.8%.
`CC1CCN(c2nc3ccc(C(=O)NCc4ccccc4Cl)cc3s2)CC1` gave SMN2 splice enh -9.9% and FLuc modulator 6.75µM*.
